Laboratory results from paper PMC4336329 (PLoS ONE, 2015).
In all, about 310,000 compounds went through this assay and about 14,000 (4.5%) showed an effect of 50% or more. The effect is printed as a negative number. For the sample, strong results were picked, then their nearest neighbours and some compounds at random.

target: human ether-à-go-go-related gene (hERG) potassium channel (human, UniProt Q12809); experiment: primary screen, population patch clamp on CHO cells stably expressing hERG; higher = less effect of the substance
Sequence (Q12809 whole entry, looked up): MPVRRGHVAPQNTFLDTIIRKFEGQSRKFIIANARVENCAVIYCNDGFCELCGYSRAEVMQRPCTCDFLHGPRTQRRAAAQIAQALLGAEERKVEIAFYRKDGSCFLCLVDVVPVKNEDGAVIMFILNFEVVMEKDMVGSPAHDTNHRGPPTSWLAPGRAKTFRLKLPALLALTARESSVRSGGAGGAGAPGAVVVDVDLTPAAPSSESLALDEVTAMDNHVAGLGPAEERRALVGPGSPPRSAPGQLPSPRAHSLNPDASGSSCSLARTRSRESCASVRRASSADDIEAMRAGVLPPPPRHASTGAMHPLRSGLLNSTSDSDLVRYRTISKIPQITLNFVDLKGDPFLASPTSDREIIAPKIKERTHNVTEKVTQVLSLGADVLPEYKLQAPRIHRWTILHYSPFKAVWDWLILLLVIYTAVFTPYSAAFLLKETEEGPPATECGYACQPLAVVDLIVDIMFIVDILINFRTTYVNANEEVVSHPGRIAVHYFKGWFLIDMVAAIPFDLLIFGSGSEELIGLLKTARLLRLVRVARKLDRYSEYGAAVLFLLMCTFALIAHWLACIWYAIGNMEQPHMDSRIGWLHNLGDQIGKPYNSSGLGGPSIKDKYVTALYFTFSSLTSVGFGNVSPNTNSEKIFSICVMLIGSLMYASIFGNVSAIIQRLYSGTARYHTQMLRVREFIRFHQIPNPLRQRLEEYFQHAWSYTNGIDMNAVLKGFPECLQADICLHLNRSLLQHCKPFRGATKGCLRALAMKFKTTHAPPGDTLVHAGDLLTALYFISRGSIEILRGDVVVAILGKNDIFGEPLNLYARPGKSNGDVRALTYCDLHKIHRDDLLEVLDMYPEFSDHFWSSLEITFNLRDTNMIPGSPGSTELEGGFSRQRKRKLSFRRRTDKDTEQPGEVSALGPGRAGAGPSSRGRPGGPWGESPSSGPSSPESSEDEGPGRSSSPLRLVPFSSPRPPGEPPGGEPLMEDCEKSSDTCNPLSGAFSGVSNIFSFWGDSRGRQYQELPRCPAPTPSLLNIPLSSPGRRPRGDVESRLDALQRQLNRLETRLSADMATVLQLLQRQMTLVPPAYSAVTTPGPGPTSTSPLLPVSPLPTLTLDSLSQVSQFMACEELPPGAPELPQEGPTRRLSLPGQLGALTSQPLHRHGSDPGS
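Note: peak tail current of the secondary pulse compared with the same well before compound.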

SMILES	hERG current change (%, negative = inhibition) at 10uM
N/C(Cc1ccc([N+](=O)[O-])cc1)=N\OC(=O)C(c1ccccc1)c1ccccc1	-66.9%
COc1ccc(OC)c(/C=N/NC(=O)c2ccc[n+](CC(=O)c3ccccc3)c2)c1	15.3%
c1ccc(CCCCN2CCN=C2Nc2ccccc2)cc1	-42%
S=C(c1ccc(-c2cccc(Cl)c2)o1)N1CCCCC1	21.7%
Cc1ccc(NC(=O)CCN2CCCCC2)cc1.Cl	-0.243%
Fc1cccc(Cl)c1CSc1nnc2ccccn12	9.48%
CC(=O)N1CCN(C(=O)CSc2cc(C)c(Br)cc2C)CC1	3.18%
CC(C)(C)OC(=O)c1c(N)n(Cc2ccco2)c2nc3ccccc3nc12	-5.55%
Cc1ccc2c(c1)N(Cc1cccc(C#N)c1)C=NS2(=O)=O	9.38%
COc1ccc(CNC(=O)C2CCN(c3nn4c(=O)cc(C)nc4s3)CC2)cc1	-4.51%
Cc1cccc(C)c1NC(=O)CSc1nnnn1C	-1.61%
Cc1ccc(CN2C(=O)[C@@H]3Cc4c([nH]c5ccccc45)C(C)(C)N3C2=O)cc1	7.62%
O=C(CN1CCN(C(=O)C2CCCO2)CC1)Nc1cc(Cl)ccc1Cl (centres unmarked)	-61.9%
Cc1ccc(CNC(=O)c2ccc(CS(=O)Cc3cccc(Cl)c3)o2)cc1 (centres unmarked)	-21.5%
NS(=O)(=O)c1cc2c(cc1Cl)NCNS2(=O)=O	-12.3%
CCc1ccc(-c2cc(C)no2)cc1S(=O)(=O)NCCCN1CCN(c2ccccc2)CC1	1.91%
Fc1ccc(C2=CC(c3ccco3)n3nnnc3N2)cc1 (centres unmarked)	-6.76%
Cc1ccc(CCNC(=O)C2CCN(S(=O)(=O)c3ccc4c(c3)NC(=O)C(C)S4)CC2)cc1 (centres unmarked)	-2.94%
CCN(CC)CC(=O)N1c2ccccc2Sc2ccc(Cl)cc21.Cl	-10.3%
CCOc1ccc(OCC)c(NC(=O)C2CCCN2S(=O)(=O)c2cccc3cccnc23)c1 (centres unmarked)	-4.43%

SMILES	hERG current change (%, negative = inhibition) at 10uM
Cc1nn(C(C)C(=O)NCc2ccccc2F)c(=O)c2nn(-c3ccccc3)c(C)c12 (centres unmarked)	13.8%
COc1ccc(NC(=O)C2CC(=O)OC2(C)C)cc1 (centres unmarked)	3.44%
CCCCCCCNC(=O)C1(CC2CC(c3ccccc3)=NO2)CCNCC1 (centres unmarked)	-58.8%
CC1(C)Cc2cccc(OCC(=O)N3CCN(c4ccccc4)CC3)c2O1	-45.6%
Cc1ccc(-c2nnc(N3CCN(c4ccccn4)CC3)c3ccccc23)cc1	-46.3%
O=C(Nc1ccc(S(=O)(=O)Nc2ncccn2)cc1)c1cccc(Br)c1	16.5%
Cc1oc(-c2ccccc2F)nc1CSCC(=O)NC1CC1	3.12%
COc1ccccc1NC(=O)COC(=O)CC(C)(C)CC1=NS(=O)(=O)c2ccccc2N1	-69.9%
COc1ccc(C(=O)C23CN4CN(CN(C4)C2)C3)cc1	4.01%
COc1ccc(C(=O)NC2CC2)cc1OC1CCN(C/C=C/c2ccccc2)CC1	-79.9%
COc1ccc(C(=O)Nc2ccc(NC(=O)c3ccccc3)cc2)cc1S(=O)(=O)N1CCOCC1	16.6%
Cc1ccccc1-c1nc(CN2CCC(C(=O)O)CC2)c(C)o1	-18.6%
NC(=O)C[n+]1cccc2ccccc21.[I-]	9.16%
COCCCN(C(C)=O)c1nc(-c2ccc(OC)cc2)cs1	-16.5%
COc1cc(NC(=O)CN(C)S(=O)(=O)c2ccc3c(c2)CCC(=O)N3)cc(OC)c1	-23.9%
CCOC(=O)c1c(NC(=O)C2COc3ccccc3O2)sc2c1CCN(Cc1ccccc1)C2.Cl (centres unmarked)	0.603%
O=C(Cn1cc(C(=O)c2ccccc2F)c2ccccc21)NC1CC1	-4.44%
CCN(CC)CCN1C(=O)Cn2c(C)c(C)c3cccc1c32.Cl	-52.4%
CCCCCCCCCCCCCCCC[n+]1cccc2ccccc21.[I-]	-71.2%
COC(=O)COc1ccc(C2Nc3c(Cl)ccc(C(=O)O)c3C3C=CCC32)cc1 (centres unmarked)	12.9%

SMILES	hERG current change (%, negative = inhibition) at 10uM
CCNC(=O)O/N=C(\C)c1sc(-c2ccccc2)nc1C	-11.2%
Cn1c(=O)[nH]c(=O)c2c1nc(Br)n2CCSc1nc2ccccc2o1	-1.02%
Cn1nccc1CNC(=O)c1ccnn1C	14.9%
COc1ccccc1Nc1nc(N)nc(CN2CCCCC2)n1	-54.9%
COc1ccc(F)c(CN2CCC(n3nccc3NC(=O)CCCc3ccccc3)CC2)c1	-86.7%
CCC(C)(C)NC(=O)C(c1ccc(F)cc1)N(Cc1ccc(OC)cc1)C(=O)c1cnccn1 (centres unmarked)	-11.8%
C=CCNCCOc1c(C)cc(C)cc1Cl.O=C(O)C(=O)O	-21.2%
Cc1cc(C)n2nc(C(=O)OCC(=O)N3CC(C)CC(C)C3)nc2n1 (centres unmarked)	15.4%
CCOC(=O)C(O)(c1ccc(NC(=S)NC(=O)c2ccc(Cl)cc2Cl)c(C)c1)C(F)(F)F (centres unmarked)	27.4%
CCn1ncc([C@@H]2C[C@H]3CN(Cc4ccccc4C)C(=O)[C@]34CCCN24)c1C	17.7%
CC[N+](CC)(CC#Cc1ccccc1)CC#Cc1ccccc1.[Br-]	-69.8%
CC1(/[N+]([O-])=C/c2ccccc2F)CCCCC1=O (centres unmarked)	25.2%
Cc1cccc(NC(=O)C2CCN(C(=O)c3ccccc3C)CC2)n1	-17.6%
OCC1(Cc2ccccc2)CCN(C2CCN(c3ccc(F)c(F)c3)CC2)CC1	-112%
COc1ccc(C(=O)COC(=O)CCCC(=O)NC2CCCCC2)cc1	2.77%
CSc1ccc(CN2CCC(N3CC(C)OC(C)C3)CC2)cc1.O=C(O)C(=O)O (centres unmarked)	-20.5%
O=C(NCc1cccnc1)c1ccc(COc2ccccc2Cl)cc1	4.47%
CC(C)CNS(=O)(=O)c1ccc(CCC(=O)N2CCN(c3ccc(F)cc3)CC2)cc1	-50.3%
O=c1c2ccccc2oc2cc(C#Cc3ccccn3)ccc12	7.36%
